Experimental data reported in PubChem BioAssay AID1159580 (chemical genetic matrix, 2015).
The whole screen tested about 5,500 compounds, of which about 2,000 (36%) were called active. Not shown: some 18% with an inconclusive outcome. No stated cut-off is given here; in the data, active means normalized growth mostly below about 0.91 (no sharp cut-off); inconclusive means no clear call, values can overlap the other calls; inactive means mostly above about 0.92. Some of the results follow.

Assay: chemical genetic growth profiling, strain panel (AID 1159580);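 further: tested at 20 µM; growth read once vehicle control cultures reached saturation at 30 °C; 1 = growth at the plate median or of vehicle wells; lower values mean less growth of the strain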
Settings: growth OD
[1] = S. cerevisiae deletion strains, locus YDL101C, strain DUN1, hits give low values
[2] = S. cerevisiae deletion strains, locus YHR030C, strain SLT2, hits give low values
[3] = S. cerevisiae deletion strains, locus YDR150W, strain NUM1, hits give low values
[4] = S. cerevisiae deletion strains, locus YGR078C, strain PAC10, hits give low values
[5] = S. cerevisiae deletion strains, locus YJR075W, strain HOC1, hits give low values
[6] = S. cerevisiae deletion strains, locus YMR263W, strain SAP30, hits give low values
[7] = S. cerevisiae deletion strains, locus YMR307W, strain GAS1, hits give low values
[8] = S. cerevisiae deletion strains, locus YNL153C, strain GIM3, hits give low values
[9] = S. cerevisiae deletion strains, locus YPL055C, strain LGE1, hits give low values
[10] = S. cerevisiae deletion strains, locus YPL241C, strain CIN2, hits give low values
[11] = S. cerevisiae deletion strains, locus YAL040C, strain CLN3, hits give low values
[12] = S. cerevisiae deletion strains, locus YCL061C, strain MRC1 (second series), hits give low values
[13] = S. cerevisiae deletion strains, locus YDR363W, strain ESC2, hits give low values
[14] = S. cerevisiae deletion strains, locus YER002W, strain NOP16, hits give low values
[15] = S. cerevisiae deletion strains, locus YNL175C, strain NOP13, hits give low values
[16] = S. cerevisiae deletion strains, locus YNL197C, strain WHI3, hits give low values
[17] = S. cerevisiae deletion strains, locus YNL224C, strain SQS1, hits give low values
[18] = S. cerevisiae deletion strains, locus YOR083W, strain WHI5 (second series), hits give low values

Measured: normalized growth

COc1cc(CC/C(C)=N\O)ccc1OCc1ccc(Cl)c(Cl)c1
active: [2] 0.831 | S. cerevisiae deletion strains, locus YLR113W, strain HOG1, hits give low values 0.816
inactive: S. cerevisiae deletion strains, locus YAR019C, strain CDC15, hits give low values 0.973 | S. cerevisiae deletion strains, locus YBL105C, strain PKC1, hits give low values 0.964 | S. cerevisiae deletion strains, locus YBR135W, strain CKS1, hits give low values 0.97 | S. cerevisiae deletion strains, locus YBR136W, strain MEC1, hits give low values 0.96 | S. cerevisiae deletion strains, locus YBR160W, strain CDC28, hits give low values 0.975 | S. cerevisiae deletion strains, locus YDL017W, strain CDC7, hits give low values 0.963 | S. cerevisiae deletion strains, locus YDL028C, strain MPS1, hits give low values 0.959 | [1] 0.975 | S. cerevisiae deletion strains, locus YDL108W, strain KIN28, hits give low values 0.947 | S. cerevisiae deletion strains, locus YDL132W, strain cdc53, hits give low values 0.983 | S. cerevisiae deletion strains, locus YDL214C, strain PRR2, hits give low values 0.818 | S. cerevisiae deletion strains, locus YDR052C, strain DBF4, hits give low values 0.971 | S. cerevisiae deletion strains, locus YDR054C, strain cdc34, hits give low values 0.968 | S. cerevisiae deletion strains, locus YDR226W, strain ADK1, hits give low values 0.973 | S. cerevisiae deletion strains, locus YDR477W, strain SNF1, hits give low values 0.868 | S. cerevisiae deletion strains, locus YER123W, strain YCK3, hits give low values 0.767 | S. cerevisiae deletion strains, locus YER133W, strain GLC7, hits give low values 0.864 | S. cerevisiae deletion strains, locus YFL009W, strain cdc4, hits give low values 0.968 | S. cerevisiae deletion strains, locus YFL029C, strain CAK1, hits give low values 0.968 | S. cerevisiae deletion strains, locus YFR003C, strain YPI1, hits give low values 0.968 | S. cerevisiae deletion strains, locus YFR019W, strain FAB1, hits give low values 0.808 | S. cerevisiae deletion strains, locus YFR028C, strain CDC14, hits give low values 0.983 | S. cerevisiae deletion strains, locus YGR040W, strain KSS1, hits give low values 0.862 | S. cerevisiae deletion strains, locus YGR052W, strain FMP48, hits give low values 0.881 | S. cerevisiae deletion strains, locus YGR092W, strain DBF2, hits give low values 0.824 | S. cerevisiae deletion strains, locus YHR079C, strain IRE1, hits give low values 0.871 | S. cerevisiae deletion strains, locus YHR082C, strain KSP1, hits give low values 0.883 | S. cerevisiae deletion strains, locus YHR205W, strain SCH9, hits give low values 0.869 | S. cerevisiae deletion strains, locus YIL147C, strain SLN1, hits give low values 0.962 | S. cerevisiae deletion strains, locus YJL095W, strain BCK1, hits give low values 0.849 | S. cerevisiae deletion strains, locus YJL128C, strain PBS2, hits give low values 0.916 | S. cerevisiae deletion strains, locus YJL157C, strain FAR1, hits give low values 0.823 | S. cerevisiae deletion strains, locus YJR016C, strain ILV3, hits give low values 0.969 | S. cerevisiae deletion strains, locus YJR066W, strain TOR1 (second series), hits give low values 0.786 | S. cerevisiae deletion strains, locus YJR066W, strain TOR1, hits give low values 0.867 | S. cerevisiae deletion strains, locus YKL048C, strain ELM1, hits give low values 0.934 | S. cerevisiae deletion strains, locus YKL067W, strain YNK1, hits give low values 0.865 | S. cerevisiae deletion strains, locus YKL101W, strain HSL1, hits give low values 0.852 | S. cerevisiae deletion strains, locus YKL193C, strain SDS22, hits give low values 0.968 | S. cerevisiae deletion strains, locus YKL203C, strain TOR2, hits give low values 0.932 | S. cerevisiae deletion strains, locus YLR133W, strain CKI1, hits give low values 0.875 | S. cerevisiae deletion strains, locus YLR403W, strain SFP1, hits give low values 0.865 | S. cerevisiae deletion strains, locus YML070W, strain DAK1, hits give low values 0.82 | S. cerevisiae deletion strains, locus YMR001C, strain CDC5, hits give low values 0.967 | S. cerevisiae deletion strains, locus YMR205C, strain PFK2 (second series), hits give low values 0.877 | S. cerevisiae deletion strains, locus YMR277W, strain FCP1, hits give low values 0.968 | S. cerevisiae deletion strains, locus YNL006W, strain LST8, hits give low values 0.975 | S. cerevisiae deletion strains, locus YNL020C, strain ARK1, hits give low values 0.851 | S. cerevisiae deletion strains, locus YNL161W, strain CBK1, hits give low values 0.973 | S. cerevisiae deletion strains, locus YNL183C, strain NPR1, hits give low values 0.885 | S. cerevisiae deletion strains, locus YNL207W, strain RIO2, hits give low values 0.965 | S. cerevisiae deletion strains, locus YNL222W, strain SSU72, hits give low values 0.969 | S. cerevisiae deletion strains, locus YNL307C, strain MCK1 (second series), hits give low values 0.845 | S. cerevisiae deletion strains, locus YOL078W, strain AVO1, hits give low values 0.978 | S. cerevisiae deletion strains, locus YOL136C, strain PFK27, hits give low values 0.84 | S. cerevisiae deletion strains, locus YOR061W, strain CKA2, hits give low values 0.818 | S. cerevisiae deletion strains, locus YOR119C, strain RIO1, hits give low values 0.931 | S. cerevisiae deletion strains, locus YOR231W, strain MKK1, hits give low values 0.842 | S. cerevisiae deletion strains, locus YOR329C, strain SCD5, hits give low values 0.972 | S. cerevisiae deletion strains, locus YPL031C, strain PHO85, hits give low values 0.858 | S. cerevisiae deletion strains, locus YPL153C, strain RAD53, hits give low values 0.833 | S. cerevisiae deletion strains, locus YPL204W, strain HRR25, hits give low values 0.873 | S. cerevisiae deletion strains, locus YPL209C, strain IPL1, hits give low values 0.968 | S. cerevisiae deletion strains, locus YPL256C, strain CLN2, hits give low values 0.893 | S. cerevisiae deletion strains, locus YPR025C, strain CCL1, hits give low values 0.98 | S. cerevisiae deletion strains, locus YPR106W, strain ISR1, hits give low values 0.968 | S. cerevisiae deletion strains, locus YPR111W, strain DBF20, hits give low values 0.962 | S. cerevisiae deletion strains, strain NNK1, hits give low values 0.953 | S. cerevisiae deletion strains, strain TSCII, hits give low values 0.97

COc1ccc(CCNC(=S)NCCc2ccc(OC)c(OC)c2)cc1OC
inactive: S. cerevisiae deletion strains, locus YAL013W, strain DEP1, hits give low values 0.998 | S. cerevisiae deletion strains, locus YBR229C, strain ROT2, hits give low values 0.988 | S. cerevisiae deletion strains, locus YCL061C, strain MRC1, hits give low values 0.993 | [1] 0.989 | [3] 0.985 | S. cerevisiae deletion strains, locus YEL061C, strain CIN8, hits give low values 0.987 | [4] 0.981 | [2] 1 | S. cerevisiae deletion strains, locus YHR087W, strain rtc3, hits give low values 0.979 | S. cerevisiae deletion strains, locus YJL187C, strain SWE1, hits give low values 0.994 | S. cerevisiae deletion strains, locus YJR043C, strain POL32, hits give low values 0.993 | [5] 1.04 | S. cerevisiae deletion strains, locus YLR039C, strain RIC1, hits give low values 1.04 | S. cerevisiae deletion strains, locus YLR058C, strain SHM2 (second series), hits give low values 1 | S. cerevisiae deletion strains, locus YLR085C, strain ARP6, hits give low values 1.02 | S. cerevisiae deletion strains, locus YLR262C, strain YPT6, hits give low values 1.02 | S. cerevisiae deletion strains, locus YML094W, strain GIM5, hits give low values 0.981 | S. cerevisiae deletion strains, locus YMR219W, strain ESC1, hits give low values 1 | [6] 1.06 | [7] 1.06 | S. cerevisiae deletion strains, locus YNL128W, strain TEP1, hits give low values 1.02 | [8] 0.992 | S. cerevisiae deletion strains, locus YNL298W, strain CLA4 (second series), hits give low values 1.01 | S. cerevisiae deletion strains, locus YNL322C, strain KRE1, hits give low values 0.992 | S. cerevisiae deletion strains, locus YNR030W, strain Alg12, hits give low values 1 | [9] 0.982 | [10] 1.08 | S. cerevisiae deletion strains, locus YPR135W, strain CTF4, hits give low values 1.05 | S. cerevisiae strains, strain wild type, hits give low values 1.01

COc1ccc(CCN(C)CCc2ccc(OC)c(OC)c2)cc1OC
inactive: [11] 1.08 | [12] 0.998 | [3] 1.01 | [13] 1.01 | [14] 1.01 | [4] 0.992 | [5] 0.983 | [6] 0.999 | [7] 0.998 | [8] 1.03 | [15] 1.02 | [16] 1.01 | [17] 1.01 | [18] 1.02 | [9] 0.985

O=c1cc(-c2ccc(O)c(O)c2)oc2cc(O)cc(O)c12
inactive: [11] 1.02 | [12] 0.989 | [3] 0.964 | [13] 1.02 | [14] 1.01 | [4] 0.989 | [5] 0.984 | [6] 1 | [15] 1.01 | [16] 1.02 | [17] 1.03 | [18] 0.966 | [10] 0.997
